High-throughput results from PubChem.
The sample as a whole holds a higher share of hits than the screen did.
Tg IFNy HTS: T. gondii growth inhibition under IFN-gamma; Toxoplasma gondii growth in IFN-gamma-treated host cells; stronger effect = lower value; activity change, negative = inhibition, % (no concentration beside the values); 69,000 compounds, 3.8% hits; AID 1259416; in the data active = activity change below about -70%, passing the limit was not always enough;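 note: host cells are HeLa cells infected with Toxoplasma gondii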
Each line names hits and unclear results; the compound was inactive in the other large screens; ! = not confirmed by another sample.

Cc1ccccc1NC(=O)c1nnn(Cc2nc(-c3ccccc3)oc2C)c1C	none
O=C(N1CCN(c2nc3ccccc3s2)CC1)N1c2ccccc2Sc2ccccc21	none
C[C@@H]1CN([C@@H](C)CO)S(=O)(=O)c2ccc(-c3ccncc3)cc2O[C@H]1CN(C)S(C)(=O)=O	none
Cc1[nH]c2ccccc2c1C(c1ccc2c(c1)OCO2)c1c(C)[nH]c2ccccc12	none
COc1ccccc1C1(O)CCCN(CC(O)c2ccc(C)cc2)C1 (stereo not drawn)	none
Cc1nsc(NC(=O)NC2CCN(Cc3ccccc3Cl)CC2)n1	none
Cc1ccc(CNC(=O)c2ccc(-c3nc(CN4CCc5ccccc54)c(C)o3)cc2)o1	none
C=CCn1nc(C(=O)O)c2c1CCC(N1CC(Oc3cccc(C)c3)C1)C2 (stereo not drawn)	none
CSc1ccc(C2c3[nH]c4ccccc4c3CCN2C(=O)C2CC2)cc1 (stereo not drawn)	none
O=C(c1ccncc1)N1C[C@H]2CCc3c(C(F)(F)F)n[nH]c3[C@H]2C1	none
COc1ccccc1NC(=O)Nc1ccc(-c2nc(-c3ccc(C)cc3)co2)cc1	Tg IFNy HTS -77
Cc1ccc2[nH]c(C(=O)NCC3CN(S(C)(=O)=O)CCO3)cc2c1 (stereo not drawn)	none
Cc1ccc(NC(=O)CC(=O)NCCCn2ccnc2)cc1Cl	none
N#Cc1c(-c2ccccc2)cc(-c2ccccc2)nc1SCc1nnc(-c2ccccc2)o1	Tg IFNy HTS -100
CC(=O)c1ccccc1-c1ccccc1C(=O)NC(C)C	none
Cc1ccc(-c2nc(Cn3nnc(C(=O)NCc4ccco4)c3C)c(C)o2)cc1	none
COc1ccc(Oc2cccc(Cl)c2CNC(=O)CSCC(=O)O)cc1	none
CSc1ncc2c(n1)-c1c(SC)sc(C(=O)Nc3ccc(Cl)cc3)c1CC2	Tg IFNy HTS -85
CCN(Cc1ccncc1)C(=O)CCNC(=O)c1ccc(F)cc1	none
CCOc1ccc(-c2nccn2CCN(C)C)cc1CO	none
CCc1cn[nH]c1C1CCCN(C(=O)c2c(C)nn3c(C)cc(C)nc23)C1 (stereo not drawn)	none
CCOCC1CN(CC2CCOCC2)Cc2cn(CC)nc21 (stereo not drawn)	none
O=c1c(Cl)c(-n2cccn2)cnn1-c1ccc(Cl)cc1Cl	none
Cc1oc(-c2ccc(NC(=O)c3ccc(Cl)cc3)cc2)nc1Cn1cccn1	Tg IFNy HTS -85
C[C@H](CO)N1C[C@H](C)[C@@H](CN(C)CC2CCCCC2)OCc2cnnn2CCCC1=O	none
CCOC(=O)[C@@]12CCCN(S(=O)(=O)CC)C[C@@H]1CN(C(C)C)C2	none
O=C(O)[C@H]1C[C@@H](C(=O)N2CCCC2)CN(C/C=C/c2ccccc2)C1	none
CC(C)(C)n1nc(-c2ccc(Cl)cc2)c2c(N)ncnc21	Tg IFNy HTS -90
CCOc1ccc(NC(=O)Cn2c(=O)cc(-c3nc(C)no3)c3ccccc32)cc1	none
COc1cccc(CN2CCC3(CCN(Cc4nccn4C)CC3)C2)c1	none
O=C(Nc1cc(C(F)(F)F)cc(C(F)(F)F)c1)Nc1sccc1Cl	Tg IFNy HTS -95
CCn1cc2c(n1)C(COC)CN(Cc1ccccn1)C2 (stereo not drawn)	none
Cc1cc(OCC(=O)Nc2ccc(C(=O)OCC(C)C)cc2)cc(C)c1Cl	none
CN(C)c1ccc(C(=O)NCCCCCCC(=O)NO)cc1	Tg IFNy HTS -88!
O=C(CN1CCN(c2nc3cc(Cl)ccc3s2)CC1)c1cc(-c2ccccc2)no1	none
CC(=O)[C@H]1CC[C@H]2[C@@H]3CCC4=CC(=O)CC[C@]4(C)[C@H]3[C@H](O)C[C@]12C	none
O=C(NC(=S)Nc1cccnc1)c1ccccc1	none
CCc1cccc(C)c1NC(=O)Cn1c(=O)cc(C(=O)NC)c2ccccc21	none
Cc1noc(-c2ccccc2OCC(=O)O)n1	none
O=C(c1ncoc1-c1ccccc1)N1CCOC(c2ccc(Cl)cc2)C1 (stereo not drawn)	none
COc1ccc(-c2cc3nc(CCNC(=O)c4ccncc4)nn3cn2)cc1	none
CC(=O)N1CCC2(CC1)CC(NCC1CCOC1)c1ccccc1O2 (stereo not drawn)	none
C#CCOC(=O)Nc1cnc(OCC)c(C(F)(F)F)c1	Tg IFNy HTS -75
Cc1cc(-c2onc(C)c2C(=O)Oc2ccc(Cl)cc2)no1	none
CCn1cc(CN2CCN(C(=O)CCS(=O)(=O)c3ccc(Cl)cc3)CC2)cn1	none
Cc1ccc(NC(=O)c2nnn(Cc3nc(-c4ccc(OC(C)C)cc4)oc3C)c2C)c(C)c1	Tg IFNy HTS -98
CCCCNC(=S)Nc1ccc(F)cc1F	none
CC(=O)N1CCO[C@H]2CCN(C(=O)c3ccn(C)n3)C[C@H]21	none
CCS(=O)(=O)N1CCCn2nnc(COCC3CC3)c2C1	none
C[C@H]1[C@H](C)CC[C@]2(C(=O)O)CC[C@]3(C)C(=CC[C@@H]4[C@@]5(C)CC[C@H](O)C(C)(C)[C@@H]5CC[C@]43C)[C@H]12	Tg IFNy HTS -79.1
C[C@]12C[C@H](O)[C@H]3[C@@H](CCC4=CC(=O)CC[C@@]43C)[C@@H]1CC[C@@H]2C(=O)CO	none
CC(C)N=c1cc2n(-c3ccc(Cl)cc3)c3ccccc3nc-2cc1Nc1ccc(Cl)cc1	Tg IFNy HTS -71!
COc1ccc(S(=O)(=O)N2C[C@H](OC)[C@@H]3COC[C@@H]32)cc1	none
CCOC(=O)c1nn(Cc2ccccc2)c2c1CN(Cc1cccc3ncccc13)CC2	none
CCCCCCCCCCOC1CCS(=O)(=O)C1 (stereo not drawn)	Tg IFNy HTS -84
CCS(=O)(=O)N1CCN(c2nnc(-c3cccs3)c(-c3cccs3)n2)CC1	none
O=C(NC1CCCC1)c1nc(Nc2ccc(F)cc2)c2ccccc2n1	none
Cc1ccccc1-c1ncc(C2CC(=O)Nc3c2c(C2CC2)nn3C)s1 (stereo not drawn)	none
O=C(c1csc(-c2ccc(N3CCCC3)nc2)n1)N1CCN(c2ccccn2)CC1	none
CCN(CC)S(=O)(=O)c1ccc2c(c1)cc(C(=O)NCC1CCN(Cc3ccc(C)cc3)C1)n2C (stereo not drawn)	Tg IFNy HTS -96
Cc1cnc(-n2cnnc2)c(-c2ccc3c(c2)OCCO3)c1	none
